An excerpt weighted towards active compounds, which were near 7.9% of everything screened.
MITF inh – inhibitors of MITF; TRPM1 promoter luciferase, luminescence, 24 h; inhibition, % (concentration not given with the values); 37,000 tested, 0.28% active; AID 2240; in the data active means inhibition above about 85%; inconclusive means no clear call, values can overlap the other calls; inactive means below about 68%;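 further: human melanocyte line stably carrying TRPM1 promoter luciferase reporter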
Hedgehog inh – Sonic Hedgehog pathway inhibition; Shh-LIGHT2 Gli-luciferase reporter, 30 h; inhibition, % (no concentration beside the values); 22,000 tested, 2.1% active;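 active means mean inhibition across valid replicates above about 65%, limit read from the data; inconclusive means mean under the limit, yet half or more replicates past it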;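 further: pathway switched on by Shh-conditioned medium diluted 1 in 25 in low serum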
NOMO-1 viab – STK33 inhibitor candidate reducing NOMO-1 cell viability. 37,000 tested, 7.5% active. inhibition, % (test concentration not listed). NOMO-1 AML viability, CellTiter-Glo luminescence, 72 h; in the data active means inhibition above about 80%; inconclusive means no clear call, values can overlap the other calls
Numbers stand for hits.

How did C[C@@H]1CN([C@H](C)CO)C(=O)Cc2cc(NC(=O)Nc3ccc(C(F)(F)F)cc3)ccc2O[C@@H]1CN(C)S(=O)(=O)c1cccs1 do in these assays?
MITF inh: inactive; Hedgehog inh: inactive; NOMO-1 viab: inactive

What do the screens show for `C[C@@H]1CN([C@@H](C)CO)C(=O)Cc2cc(NC(=O)Nc3ccc4c(c3)OCO4)ccc2O[C@@H]1CN(C)Cc1ccc2c(c1)OCO2`?
MITF inh: inactive; Hedgehog inh: inactive; NOMO-1 viab: inactive

How did COc1ccccc1NC(=O)c1cnc(Nc2nc3ccccc3o2)nc1C do in these assays?
MITF inh: inactive; NOMO-1 viab: inactive

Results for COc1ccc(NC(=O)N(C)C[C@H]2Oc3ccc(NC(=O)Nc4ccc5c(c4)OCO5)cc3CC(=O)N([C@@H](C)CO)C[C@H]2C)cc1 ?
MITF inh: inactive; Hedgehog inh: inactive; NOMO-1 viab: inactive

How did C[C@H]1CN([C@@H](C)CO)C(=O)c2cccc(NC(=O)Nc3ccc4c(c3)OCO4)c2O[C@H]1CN(C)S(=O)(=O)c1ccc(Cl)cc1 do in these assays?
MITF inh: inactive; Hedgehog inh: 107; NOMO-1 viab: 92

Results for Cc1cc(=O)[nH]c(Nc2nc(C)c3cccc(C)c3n2)n1 ?
MITF inh: inactive; NOMO-1 viab: 130

Results for CC(C)(CSc1nnc(Nc2ccccc2)s1)NS(=O)(=O)c1ccc(Cl)cc1 ?
MITF inh: inactive; NOMO-1 viab: inactive

What do the screens show for `Cc1ccc(N(C(C)C(=O)Nc2cc(Cl)cc(Cl)c2)S(C)(=O)=O)cc1C` (stereo not given)?
MITF inh: inactive; NOMO-1 viab: inactive

What do the screens show for `C[C@@H]1CN([C@H](C)CO)C(=O)c2cccc(NC(=O)CCCCCC(=O)Nc3ccccc3N)c2O[C@H]1CN(C)Cc1ccncc1`?
MITF inh: inactive; NOMO-1 viab: inactive

How did O=C(Oc1cc(=O)oc2c1c(=O)n1c3c(cccc23)CC1)c1ccccc1 do in these assays?
MITF inh: inactive; Hedgehog inh: inactive; NOMO-1 viab: 139.9

What do the screens show for `O=C1c2ccccc2C(=O)N1OS(=O)(=O)c1cccc2cccnc12`?
MITF inh: inactive; NOMO-1 viab: 127.5

How did C[C@H](CO)N1C[C@H](C)[C@H](CN(C)Cc2ccc(Oc3ccccc3)cc2)Oc2c(NC(=O)C3CCCCC3)cccc2C1=O do in these assays?
MITF inh: inactive; Hedgehog inh: inactive; NOMO-1 viab: 109

How did C[C@@H]1CCCCO[C@@H](CN(C)S(=O)(=O)c2cccs2)[C@@H](C)CN([C@H](C)CO)C(=O)c2cc(NC(=O)Nc3ccc(C(F)(F)F)cc3)ccc2O1 do in these assays?
MITF inh: inactive; Hedgehog inh: inactive; NOMO-1 viab: inactive

What do the screens show for `CCN(CC)c1ccc2cc(C(=O)Nc3ccccc3)c(=N)oc2c1`?
MITF inh: inactive; Hedgehog inh: inactive; NOMO-1 viab: inactive

What do the screens show for `C[C@H]1CN([C@@H](C)CO)C(=O)c2cc(NC(=O)Nc3ccccc3)ccc2O[C@H]1CN(C)C(=O)Nc1ccc(C(F)(F)F)cc1`?
MITF inh: inactive; Hedgehog inh: inactive; NOMO-1 viab: inactive

Results for C[C@@H]1CN([C@H](C)CO)C(=O)Cc2cc(NS(=O)(=O)c3ccc(F)cc3)ccc2O[C@@H]1CN(C)Cc1ccc(C(F)(F)F)cc1 ?
MITF inh: inactive; Hedgehog inh: inconclusive; NOMO-1 viab: 111.0

What do the screens show for `CCc1cc(O)c(C)c(O)c1C=O`?
Hedgehog inh: inactive

What do the screens show for `C/C=C(/C)C(=O)O[C@H]1C=C(C)C[C@H](OC(=O)c2ccc(O)cc2)C2[C@](O)(C(C)C)CC[C@@]21C` (stereo not given in full)?
MITF inh: inactive; Hedgehog inh: inactive; NOMO-1 viab: 122.5

How did O=C(COc1ccc([N+](=O)[O-])cc1)Nc1ccccc1-c1nc2ccccc2s1 do in these assays?
MITF inh: inactive; NOMO-1 viab: inactive

What do the screens show for `C[C@@H]1CCCCO[C@H](CN(C)S(=O)(=O)c2ccccc2)[C@@H](C)CN([C@H](C)CO)C(=O)c2cc(NC(=O)CCC(F)(F)F)ccc2O1`?
MITF inh: inactive; Hedgehog inh: inactive; NOMO-1 viab: inactive

Results for C[C@@H]1CN([C@@H](C)CO)C(=O)c2cccc(NC(=O)C3CCCCC3)c2O[C@@H]1CN(C)CC1CCCCC1 ?
MITF inh: inactive; Hedgehog inh: inactive; NOMO-1 viab: inactive

What do the screens show for `C[C@@H]1CN([C@H](C)CO)C(=O)c2cccc(NC(=O)CCCCCC(=O)Nc3ccccc3N)c2O[C@@H]1CN(C)Cc1ccccc1`?
MITF inh: inactive; NOMO-1 viab: inactive

What do the screens show for `Cc1ccc(S(=O)(=O)Nc2cccc3c2O[C@@H](CN(C)S(=O)(=O)c2ccc(F)cc2)[C@@H](C)CN([C@H](C)CO)C3=O)cc1`?
MITF inh: inactive; Hedgehog inh: inactive; NOMO-1 viab: inactive

Results for O=C(CSc1nnc(-c2ccccc2)n1-c1ccccc1)Nc1cccc(Br)c1 ?
MITF inh: inactive; NOMO-1 viab: inconclusive

What do the screens show for `C[C@@H]1CN([C@H](C)CO)C(=O)c2cccc(NC(=O)Nc3ccc(F)cc3)c2O[C@H]1CN(C)Cc1ccc(-c2ccccc2)cc1`?
MITF inh: inactive; Hedgehog inh: inactive; NOMO-1 viab: inconclusive

Results for C[C@H]1CN([C@@H](C)CO)C(=O)c2cc(NC(=O)Nc3ccc(C(F)(F)F)cc3)ccc2O[C@H]1CN(C)Cc1ccc2c(c1)OCO2 ?
MITF inh: inactive; NOMO-1 viab: 106
